According to article PMC4336329 (PLoS ONE, 2015):
The whole screen tested about 310,000 compounds, of which about 14,000 (4.5%) showed an effect of 50% or more. Effects have a minus sign here. The full list was thinned out, with strong results kept by preference.

molecular target: human ether-à-go-go-related gene (hERG) potassium channel (human, UniProt Q12809); experiment: primary screen, population patch clamp on CHO cells stably expressing hERG; higher = less effect of the substance
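Also: peak tail current of the secondary pulse compared with the same well before compound.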

Sequence of human ether-à-go-go-related gene (hERG) potassium channel (Q12809 whole entry, looked up): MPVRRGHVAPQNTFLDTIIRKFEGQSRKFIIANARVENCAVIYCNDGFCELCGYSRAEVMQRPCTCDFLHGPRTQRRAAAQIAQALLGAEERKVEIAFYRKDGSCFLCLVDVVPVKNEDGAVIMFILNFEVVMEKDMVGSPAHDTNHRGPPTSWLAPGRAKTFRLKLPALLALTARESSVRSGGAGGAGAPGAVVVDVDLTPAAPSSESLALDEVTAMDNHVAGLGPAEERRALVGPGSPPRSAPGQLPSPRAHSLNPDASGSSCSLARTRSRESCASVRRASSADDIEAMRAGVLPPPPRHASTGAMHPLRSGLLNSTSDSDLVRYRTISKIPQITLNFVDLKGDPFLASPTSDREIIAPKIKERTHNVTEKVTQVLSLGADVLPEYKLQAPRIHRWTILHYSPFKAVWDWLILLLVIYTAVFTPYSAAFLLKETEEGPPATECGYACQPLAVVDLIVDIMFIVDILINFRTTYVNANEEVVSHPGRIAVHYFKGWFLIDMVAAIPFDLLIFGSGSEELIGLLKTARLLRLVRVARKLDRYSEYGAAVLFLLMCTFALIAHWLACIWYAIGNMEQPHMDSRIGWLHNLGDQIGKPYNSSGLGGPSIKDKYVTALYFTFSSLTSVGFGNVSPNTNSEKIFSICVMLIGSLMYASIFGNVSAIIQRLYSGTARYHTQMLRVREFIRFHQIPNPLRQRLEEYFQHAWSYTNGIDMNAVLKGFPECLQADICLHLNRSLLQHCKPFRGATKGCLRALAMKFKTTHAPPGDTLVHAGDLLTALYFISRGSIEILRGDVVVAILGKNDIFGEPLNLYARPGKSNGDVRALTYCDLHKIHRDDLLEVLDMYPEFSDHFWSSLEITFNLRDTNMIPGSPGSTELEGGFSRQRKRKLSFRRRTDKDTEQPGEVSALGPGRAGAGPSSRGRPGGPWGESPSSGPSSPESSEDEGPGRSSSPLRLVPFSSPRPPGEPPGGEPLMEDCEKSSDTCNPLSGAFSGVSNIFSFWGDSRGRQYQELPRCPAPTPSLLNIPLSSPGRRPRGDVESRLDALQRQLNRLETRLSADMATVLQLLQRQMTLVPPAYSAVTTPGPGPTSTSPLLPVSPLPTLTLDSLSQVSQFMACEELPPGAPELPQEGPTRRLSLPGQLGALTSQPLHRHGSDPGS

Structure (SMILES) | hERG current change (%, negative = inhibition) at 10uM [%]
CC(=O)c1ccc(OCC(O)CN(C)CCOc2ccc(Br)cc2)cc1 (stereo not shown) | 23.4
CC1CCN(CC#CCOc2ccc(Cl)cc2)CC1.O=C(O)C(=O)O | -5.81
O=C(c1ccco1)N1CCN(c2ncnc3c2[nH]c2ccc(Cl)cc23)CC1 | -65.2
CCN(CCNC(=O)C1CCN(S(=O)(=O)c2c(C)noc2C)CC1)c1ccccc1 | -1.06
Cc1cc(-c2ccc(C)c(S(=O)(=O)N3CCN(c4ccccn4)CC3)c2)on1 | -21.2
CCC1CCCCN1S(=O)(=O)c1ccc2[nH]c(=O)ccc2c1 (stereo not shown) | -60.1
COC1CCCN(Cc2c(C(=O)N3CCc4ccccc4C3)nc3ccc(Cl)cn23)C1 (stereo not shown) | -35.9
Cc1cccc(Cn2c(CN3CCN(Cc4ccccc4)CC3)nc3c2c(=O)[nH]c(=O)n3C)c1 | -64.9
O=C(CC1(c2ccc(Cl)cc2)C2CC3CC(C2)CC1C3)NCCO (stereo not shown) | -7.17
COCCn1nnnc1CN1CCN2CCCC2C1.Cl (stereo not shown) | 3.16
CCOC(=O)C1CCN(C(=O)Cc2ccc(-c3ccccc3)cc2)CC1 | -57.7
N/C(Cc1ccc([N+](=O)[O-])cc1)=N\OC(=O)c1ccc([N+](=O)[O-])cc1 | -57.6
Nc1nnc(SCCCC(=O)c2ccc(Br)cc2)s1 | 26.5
C/C(=N\NC(=O)CNc1ccccc1)c1ccccc1 | -12.8
Nc1nnc(SCc2nnc(-c3ccccc3)o2)s1 | -1.84
O=c1c2cc3c(cc2[nH]c(=S)n1CCN1CCOCC1)OCO3 | 9.66
CCn1c(SCC(=O)NCCc2ccc(Cl)cc2)nnc1-c1cccs1 | -75.8
CCCn1c(SCC(=O)Nc2ccc(C(=O)Nc3ccccc3OC)cc2)n[nH]c1=O | 11.9
CCN(CC)CCn1c(C)nc2ccccc21.Cl | -9.07
O=C(CSC1CN(C(c2ccccc2)c2ccccc2)C1)N/N=C/c1ccccc1 | 1.64
CC1CCc2c(sc3ncnc(N4CCOCC4)c23)C1 (stereo not shown) | -16.6
COc1ccc(/C=N/n2cnc3c([nH]c4ccc(Br)cc43)c2=O)cc1CN1CCOCC1 | -8.88

Structure (SMILES) | hERG current change (%, negative = inhibition) at 10uM [%]
CC(=O)c1ccc(N2CCN(C(=O)CN3C(=O)NC4(CCCCC4)C3=O)CC2)c(F)c1 | 0.416
CN1C2CCC1CC(NC(=O)c1ccc(Cl)cc1)C2 (stereo not shown) | 7.55
Cc1ccccc1CN1CCN(C(=O)c2cc(-c3ccncc3)nc3ccccc23)CC1 | -76.7
CCc1ccc(CN(C(=O)COc2c(C)cccc2C)C2CCS(=O)(=O)C2)cc1 (stereo not shown) | -12.2
CCSCc1nnc(SCC(=O)Nc2cccc(C(C)=O)c2)n1C | 11.9
COc1cccc(N2C(=O)/C(=C/c3ccc(C)o3)C(=O)NC2=S)c1 | 15
COC(=O)CCc1nc2cc(Cl)ccc2n(Cc2ccccc2)c1=O | -23.1
OC(CN1CCC(Cc2ccccc2)CC1)c1ccccc1 (stereo not shown) | -52.9
NC(=O)c1ccsc1NC(=O)COC(=O)c1cnccn1 | 2.13
CCCc1ccc(OCC(O)CN2CCN(c3ccccc3)CC2)cc1.Cl (stereo not shown) | -46.5
CCN(CCn1cccn1)C(=O)CCc1nnc(CCc2ccccc2OC)o1 | 5.73
O=C(Nc1ccnn1C1CCN(Cc2ccc(OC(F)F)cc2)CC1)C1CCCC1 | -75.3
Cc1ccc(-n2nc(C)c(/C=N/NC(=O)c3cccs3)c2Cl)cc1 | 5.12
COc1ccc(S(=O)(=O)N2CCOC2CNC(=O)C(=O)NCc2ccccn2)cc1C (stereo not shown) | 11.6
Cc1sc2ncnc(OCC(=O)N3CCN(S(=O)(=O)c4ccccc4)CC3)c2c1C | -2.31
CCn1c(=O)c2c(nc3n2CC(C)CN3CCc2ccccc2)n(C)c1=O (stereo not shown) | -72.6
Cc1ccccc1NC(=O)CSc1ccc2nnc(-c3ccccn3)n2n1 | -23.8
CCOc1ccc(OCCC(=O)OCC(=O)N2CCN(c3ccc(OC)cc3)CC2)cc1 | 6.92
Cc1cc(C)n(CCNC(=O)C2CCC(=O)N(Cc3ccc(Cl)cc3)C2)n1 (stereo not shown) | 15.2
Clc1c(-c2nnc3n2CCCCC3)sc2ccccc12 | -13.9
CCOC(=O)c1c(CS(=O)(=O)c2ccccc2)n(C)c2cc(Br)c(O)c(CN(C)C)c12 | -50.4
O=C(NC1CCCC1)c1ccccc1OCc1ccccc1 | -39.6

Structure (SMILES) | hERG current change (%, negative = inhibition) at 10uM [%]
COc1ccc(C2=CC(c3c(C)nn(-c4ccccc4)c3Cl)n3nnnc3N2)cc1OC (stereo not shown) | 11.4
O=C(c1ccc(Cl)c(Cl)c1)c1cc(-c2ccccn2)c(N2CCOCC2)s1 | -29.1
COC(=O)c1ccccc1NC(=O)Cn1nc2n(C)c3ccccc3n2c(=O)c1=O | -3.54
COc1ccc(OCc2cccc(C(=O)NN)c2)cc1 | 2.35
CC(Sc1nc2ccccc2c(=O)n1CC1CCCO1)C(=O)N(C)c1ccccc1 (stereo not shown) | -41.6
O=C(CCN1C(=O)COc2ccccc21)NCCN1CCN(c2cccc(Cl)c2)CC1 | -56.5
COCCCn1c(SCC(=O)N2CCOCC2)nc2ccccc2c1=O | -5.65
CCCN1CCC(CCOc2ccccc2)(C(=O)OCC)CC1 | -58.5
COc1ccccc1CNC(=O)C1CCC(=O)N(CCCc2ccccc2)C1 (stereo not shown) | -9.31
CCC(C)NC(=O)CCc1nnc2ccc(N3CCC(C)CC3)nn12 (stereo not shown) | 3.66
Cc1ccc2cc3cc(C(=O)NCCN4CCOCC4)oc3nc2c1 | -14.5
O=C1Oc2ccccc2C(=O)/C1=C/N1CCN(c2ccccc2F)CC1 | -0.353
Cc1ccc(CNC(=O)CNS(=O)(=O)c2ccc3nc(C)sc3c2)cc1 | -64.6
COc1ccc(Cl)cc1NC(=S)NCc1ccccn1 | 9
COc1ccc(CCNS(=O)(=O)c2cc(/C=C/C(=O)O)ccc2C)cc1OC | 8.58
CCOc1ccc(S(=O)(=O)NCCC(=O)N(C)Cc2cccs2)cc1 | -20.9
Cc1cc(OCC(=O)NC2CCS(=O)(=O)C2)c2c3c(c(=O)oc2c1)CCC3 (stereo not shown) | -3.87
Cc1cccc(-c2nc(=S)c3c(n2Cc2ccco2)CCCC3)c1 | 7.14
CN(CC(=O)NNC(=O)CNC(=O)c1ccccc1Cl)S(=O)(=O)c1ccc(Cl)cc1 | 9.57
COc1ccc(NC(C)=[N+](C)CCNS(=O)(=O)c2ccc(Cl)cc2)cc1.[I-] | -70.2
O=Cc1ccc2oc3nc4n(c(=O)c3c(=O)c2c1)CCCS4 | -35.7
CCOC(=O)CSc1nc2ccccc2c(=O)n1CC1CCCO1 (stereo not shown) | -6.58

Structure (SMILES) | hERG current change (%, negative = inhibition) at 10uM [%]
Cc1c(NC(=S)Nc2ccccc2C(F)(F)F)cccc1[N+](=O)[O-] | 8.27
O=C(Nc1ccc(Oc2cccnc2)cc1)C1CCN(Cc2cc(Cl)ccc2O)CC1 | -45.9
CCc1nc2sc3c(c2c(=O)n1N)CC(C)(C)OC3 | 7.31
Nc1nc2n(n1)C(c1ccccc1Cl)CC(c1ccc(F)cc1)N2 (stereo not shown) | -25.1
O=C(O)c1ccc(Cl)c(S(=O)(=O)N(Cc2ccccc2)c2ccc(F)cc2)c1 | 13.9
COc1ccc(-c2nc3ccc([N+](=O)[O-])cc3[nH]2)cc1 | 13.5
CCOc1cc(-c2sc(Nc3ccccc3)n[n+]2-c2ccc(F)cc2)ccc1OC.[Cl-] | 23.6
CCCCOc1ccc(/C=C/C2=CC(C)(C)NC(=S)N2)cc1OCC | 7.58
N/C(=N\OC(=O)c1cccc(Br)c1)c1ccc([N+](=O)[O-])cc1 | 17.7
COc1ccc(C(C)N2CC34C=CC(O3)C(C(=O)O)C4C2=O)cc1 (stereo not shown) | 8.42
CCN(CC)S(=O)(=O)c1ccc(Oc2cccc(C(C)=O)c2)nc1 | -65.5
COC(C(=O)Nc1ccc(F)c(F)c1)c1ccccc1 (stereo not shown) | -13.7
COC(=O)c1c(C(=O)OC)n(CCCN)c2ccc(C)cc12.Cl | -77
COc1ccc(O)c(CN2CCCC(N3CCc4ccccc4C3)C2)c1 (stereo not shown) | -46.6
COc1ccc(-n2c(NN)nc3sc4c(c3c2=O)CCCC4)cc1 | -47.4
COC(=O)C1=C(C)N=c2s/c(=C/c3cccs3)c(=O)n2C1c1cccs1 (stereo not shown) | -7.35
CCN(CC)C(=O)C1CCN(S(=O)(=O)c2ccc(-n3cnnn3)cc2)CC1 | -30
COc1ccccc1C(=O)N1CCN(c2cccc(Cl)c2)CC1 | 0.406
Cc1csc(SCC(=O)Nc2sccc2C#N)n1 | -0.612
